TGFb inhibitor: TGF-b pathway inhibition; 1.2% of 410,000 active; Potency, µM (highest dose often 46.1 µM), for inactives: at the top dose activity, negative = inhibition, actives largely listed as inhibitors; HepG2 CAGA-GFP TGF-b/SMAD3 reporter, GFP fluorescence, 18 h; TGF-beta stimulated, 500 pg/mL final; further: on the % scale 0 is the no-effect control and ±100 the full control effect; nearly all actives have a fitted effect of over 65% in size
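Inhibition of TGF-beta-driven CAGA-GFP reporter expression in HEPG2 cells is measured by cellular GFP fluorescence after 18 h stimulation with 500 pg/mL recombinant TGF-beta in 1% FBS medium at 37 degrees C.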
KB-3-1 tox: kills parental KB-3-1 adenocarcinoma cells. KB-3-1 viability, CellTiter-Glo ATP luminescence, 72 h. Potency, µM (titrated, usually from 46.1 µM), most hits filed as cytotoxic. 1.4% of 400,000 active. AID 1347075; further: on the % scale 0 is the no-effect control and ±100 the full control effect; nearly all actives have a fitted effect of over 60% in size
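Cytotoxicity in the drug-sensitive parental line KB-3-1 was scored as loss of CellTiter-Glo luminescence following 72 h incubation with compound. Values come from curve fitting of normalized concentration-response data.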
HepG2 viability: kills HepG2 cells in TGF-b inhibitor counter-screen. HepG2 CAGA-GFP viability, ATP luminescence, 18 h. 0.76% of 410,000 active. Potency, µM (series often up to 46.1 µM), for the others: at the top dose activity change, negative = cytotoxicity, usual class: cytotoxic. AID 588856
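HepG2 CAGA-GFP cells (1000/well, DMEM with 1% FBS) received compound, then TGF-beta at 500 pg/mL final, and were incubated 18 hours at 37 degrees C. Viability was read by CellTiter-Glo luminescence. Media-only wells were set as complete cell-killing and DMSO as no toxicity.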
HT1080 IDH1KD tx: toxicity to HT-1080 IDH1 knockdown cells (counter line) | HT-1080 IDH1 knockdown viability, ATP luminescence, 48 h | Potency, µM (top dose mostly 46.1 µM), without a hit: at the highest dose activity, negative = toxicity, most hits filed as cytotoxic | 2% of 360,000 active | AID 686971;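 further: 0% = DMSO wells and -100% = cell-free medium wells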
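CellTiter-Glo luminescence after 48 h compound exposure at 37 degrees C of IDH1-knockdown HT-1080 cells in 5% FBS RPMI. %Activity scaled between DMSO wells and cell-free media wells, with curves fitted and assigned curve classes.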
HT1080-NT tox: kills 2HG-producing HT-1080-NT fibrosarcoma cells. Potency, µM (highest dose often 46.1 µM), for inactives: at the highest dose activity, negative = less viability, hits mostly cytotoxic. 1.6% of 360,000 active. HT-1080-NT fibrosarcoma viability, CellTiter-Glo ATP luminescence, 48 h;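 further: NT is the 2HG producing partner of a matched IDH1 knockdown line; 0% = DMSO-treated cells and -100% = media-only wells without cells; nearly all actives have a fitted effect of over 55% in size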
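Toxicity toward the 2HG-producing NT line was scored as %Activity, normalised to DMSO and no-cell wells, from CellTiter-Glo luminescence after 48 hours' treatment.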
KB-V1 MDR tox: kills drug-selected multidrug resistant KB-V1 cells; AID 1347076; KB-V1 MDR cells viability, CellTiter-Glo, 72 h; Potency, µM (doses to about 46.1 µM), actives largely listed as cytotoxic; 3.4% of 400,000 active; further: on the % scale 0 is the no-effect control and ±100 the full control effect; nearly all actives have a fitted effect of over 60% in size
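Cytotoxicity via CellTiter-Glo luminescence after 72 h compound exposure at 37 degrees C. Cells: drug-selected KB-V1 line, DMEM phenol-red free plus 10% FBS. Compounds tested at multiple concentrations; normalized data fitted to concentration-effect curves.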
An asterisk follows results filed as active; i = inactive; ? = inconclusive; · = no result shown; ! = a repeat was not active; [ ] = dose if it differs, or a comment. Sampled rows, rich in hits. Any-hit rate of the full collection: about 6.6%. The call rests on the fitted dose curve; in most records, active means well fitted curve in the direction sought with a large enough effect; inconclusive means small, poorly fitted or top-dose-only effect, or another doubt; inactive means no such curve, though single readings can be large; an effect the other way counts as inactive or inconclusive. Potency means the concentration at half of the fitted maximal effect.

SMILES	TGFb inhibitor	KB-3-1 tox	HepG2 viability	HT1080 IDH1KD tx	HT1080-NT tox	KB-V1 MDR tox
O=C(c1ccc(CS(=O)c2ccccc2Cl)o1)N1CCN(c2ccccn2)CC1 (stereo not drawn)	15%	7.3µM*	2%	7.3µM*	?	?
COc1cc(SC)ccc1C(=O)NCCOc1ccc(Cl)cc1	-28%	i	-6%	21%	20%	21µM*
CCn1c(=O)c2c(O)cc(=O)oc2c2ccccc21	25%	i	8%	-10%	-4%	?
CC[n+]1ccccc1/C=C1\Sc2ccc(C)cc2N1C	?	?	-64%	9.2µM*	23µM*	i
O=C(Nc1ccc(F)cc1)c1sccc1SCc1cccc(C(F)(F)F)c1	?	i	-4%	18µM*	13µM*	?
N#C/C(=C/c1ccc(-c2ccccc2[N+](=O)[O-])o1)C(N)=O	9%	i	-15%	14%	12%	i
Cc1nn(C)c(C)c1S(=O)(=O)N(CC(=O)N1CCN(c2ccccc2)CC1)c1ccc(C(C)C)cc1	?	i	-9%	·	·	i
COc1ccc(NC2=C(c3ccccc3)C(=O)c3ccccc32)cc1Cl	-9%	i	-38%	·	·	i
COc1ccc(OCC(=O)OCc2cc(=O)n3nc(C4CC4)sc3n2)cc1	1%	i	-6%	·	·	i
CC(NC(=O)CN(c1ccc(Cl)cc1Cl)S(=O)(=O)c1ccccc1)c1ccccc1 (stereo not drawn)	?	i	-34%	·	·	i
Cc1nc(-c2ccccn2)sc1C(=O)Nc1ccc(F)cc1	7%	?	-24%	-20%	-26%	18µM*
Cc1ccc(-c2nc3cc(C)c(Br)c(C)n3c2CC(C)(C)C)cc1	-4%	i	-56%	-23%	-6%	i
COc1c(O[C@@H]2O[C@H](CO)[C@@H](O)[C@H](O)[C@H]2O)cc2c(c1OC)-c1ccc(SC)c(=O)cc1C(NC(C)=O)CC2 (stereo partly drawn)	-1%	i	-3%	?	?	i
Cc1ccc(NS(=O)(=O)c2ccc(NC(=O)c3ccc(Br)o3)cc2)c(C)c1	?	21µM*	-10%	?	?	18µM*
Cc1cc(Br)ccc1NC(=O)c1cn(C2CCCC2)c(=O)c2c1c1ccccc1n2C	?	?	-2%	·	·	i
COC(=O)c1ccccc1S(=O)(=O)Nc1cc(=O)c2ccccc2[nH]1	·	i	·	·	·	i
CC(OC(=O)C1CCN(S(=O)(=O)c2ccc(C(C)(C)C)cc2)CC1)C(=O)N1CCOCC1 (stereo not drawn)	6%	i	5%	3%	5%	16µM*
C/C(=N\NC(=O)C(C)n1nc(C)c([N+](=O)[O-])c1C)c1ccccc1O (stereo not drawn)	?	?	-20%	9.2µM*	?	2.3µM*
C/C=C1\COC(C(=O)NCCCN2CCCC2=O)(C(F)(F)F)C=C1C=C(C)C (stereo not drawn)	?	i	11µM*!	9%	1%	i
COc1cc(NC(=O)C2Cc3ccccc3N2C(=O)c2ccccc2)cc(OC)c1 (stereo not drawn)	-4%	i	-5%	·	·	i
O=C(/C=C/c1ccco1)NC(=S)Nc1cccc(-c2nc3ccccc3s2)c1	4%	8.2µM*	-4%	21µM*	23µM*	6.5µM*
CCOC(=O)c1c(C)[nH]c(C)c1C(=O)COC(=O)c1ccc(Cl)c(S(=O)(=O)NCc2ccccc2)c1	-13%	?	-26%	23µM*	18µM*	i
Cc1cccc2cc(/C=N/NC(=O)c3ccccc3O)c(Cl)nc12	10µM*	i	-32%	-21%	0%	?
CN(C)CCSc1nnc(-c2ccccc2)o1	-7%	i	-9%	11%	15%	i
CCOc1ccccc1Nc1nc2ccccc2nc1NS(=O)(=O)c1ccc(Cl)cc1	-14%	i	-45%	·	·	i
SMILES	TGFb inhibitor	KB-3-1 tox	HepG2 viability	HT1080 IDH1KD tx	HT1080-NT tox	KB-V1 MDR tox
COc1ccc(-c2cn3cccnc3n2)cc1NC(=O)COc1ccccc1	?	·	-63%	·	·	·
O=C(c1ccccc1)c1ccc(Oc2ccc([N+](=O)[O-])cc2[N+](=O)[O-])cc1	-26%	?	-12%	12µM*	15µM*	?
COc1ccc(-c2csc3ncnc(Sc4nnnn4C)c23)cc1	18µM*	?	-69%	·	·	?
CCOC(=O)c1c(C)[nH]c(CCC(=O)Nc2c(C)cccc2CC)c1C	0%	·	-14%	·	·	·
CCOC(=O)c1cnc(SC)nc1Oc1cccc(NS(=O)(=O)c2ccc(F)cc2)c1	0%	i	-11%	11%	-2%	i
OC(c1ccccc1)(c1ccccc1)c1nccc2ccccc12	3%	?	5%	14%	3%	18µM*
CCOc1ccc(C2C(=O)N(C3CCCCC3)CC(=O)N2CC2CCCO2)cc1OC (stereo not drawn)	6%	i	2%	17%	5%	18µM*
Cc1onc(C(=O)Nc2ccc(OC(F)(F)F)cc2)c1[N+](=O)[O-]	-1%	i	-2%	-3%	9%	i
Cc1cnn(CCC(=O)NNC(=S)Nc2ccc(F)cc2)c1	-1%	i	-16%	13%	8%	i
Cc1cccc(C(=O)/C=C2/c3ccccc3CC(C)(C)N2C)c1	-12%	i	-46%	11µM*	-5%	18µM*
COc1cc(/C=C(/C#N)c2nc3ccccc3[nH]2)ccc1OCC(=O)Nc1ccccc1C	10%	?	-1%	-3%	-7%	1.8µM*
CC(=O)c1ccc(NC(=O)c2cc(-c3ccc(Cl)c(Cl)c3)on2)cc1	3%	i	-4%	·	·	?
COc1ccccc1-n1nc(-c2ccccc2)c2cnc3cc(C(F)(F)F)ccc3c21	16%	i	2%	·	·	i
Cc1ccc(C=Nc2ccccc2C(N)=O)cc1	3%	7.3µM*	-14%	5.6µM*	7.1µM*	5.8µM*
CCOc1ccc(NC(=S)NC(=O)/C=C/c2ccc(C)cc2)c([N+](=O)[O-])c1	-27%	?	-7%	-20%	-18%	12µM*
CCCc1ccc(-c2cc(NC(=O)CSc3nnc(N)s3)n(-c3ccccc3)n2)cc1	?	i	-17%	?	16µM*	i
COc1ccc(Nc2nc(S(=O)(=O)c3ccc(C)cc3)c(Cl)s2)cc1	11µM*	?	-30%	23µM*	23µM*	i
COc1ccc(COc2cc(-c3cccc(OC)c3)nc3ccc(NC(=O)c4ccc(Cl)cc4)cc23)cc1	-3%	?	0%	?	?	i

Screening results from PubChem BioAssay.
